What was measured:
Details in all cases: concentration: 1 μM, replicates: in singlicate; n = 1
RIPK5 = tested on: RIPK5
ROCK1 = tested on: ROCK1
ROCK2 = tested on: ROCK2
ROS1 = tested on: ROS1
[1] = tested on: RPS6KA4(Kin.Dom.1-N-terminal)
[2] = tested on: RPS6KA4(Kin.Dom.2-C-terminal)
[3] = tested on: RPS6KA5(Kin.Dom.1-N-terminal)
[4] = tested on: RPS6KA5(Kin.Dom.2-C-terminal)
[5] = tested on: T1, RSK1(Kin.Dom.1-N-terminal)
T1 construct: gene RPS6KA1

[6] = tested on: T2, RSK1(Kin.Dom.2-C-terminal)
T2 construct: gene RPS6KA1

[7] = tested on: T3, RSK2(Kin.Dom.1-N-terminal)
T3 construct: gene RPS6KA3

[8] = tested on: T4, RSK2(Kin.Dom.2-C-terminal)
T4 construct: gene RPS6KA3

[9] = tested on: T5, RSK3(Kin.Dom.1-N-terminal)
T5 construct: gene RPS6KA2

[10] = tested on: T6, RSK3(Kin.Dom.2-C-terminal)
T6 construct: gene RPS6KA2

[11] = tested on: T7, RSK4(Kin.Dom.1-N-terminal)
T7 construct: gene RPS6KA6

[12] = tested on: T8, RSK4(Kin.Dom.2-C-terminal)
T8 construct: gene RPS6KA6

S6K1 = tested on: S6K1
SBK1 = tested on: SBK1
SGK2 = tested on: SGK2
SGK3 = tested on: SGK3
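Note: KINOMEscan kinase panel screen.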

Row | SMILES | %Inh (RIPK5) | %Inh (ROCK1) | %Inh (ROCK2) | %Inh (ROS1) | %Inh [1] | %Inh [2] | %Inh [3] | %Inh [4] | %Inh [5] | %Inh [6] | %Inh [7] | %Inh [8] | %Inh [9] | %Inh [10] | %Inh [11] | %Inh [12] | %Inh (S6K1) | %Inh (SBK1) | %Inh (SGK2) | %Inh (SGK3)
1 | c1ccc(-c2cc(-c3c[nH]nc3-c3ccccn3)ccn2)cc1 [GW576604] | 0% | 10% | 30% | 21% | 0% | 0% | 0% | 3% | 0% | 1% | 0% | 0% | 0% | 4% | 0% | 8% | 0% | 0% | 0% | 0%
2 | Fc1ccc(-c2ncn(CCCN3CCOCC3)c2-c2ccccn2)cc1 [SB-211742] | 0% | 0% | 0% | 0% | 26% | 0% | 0% | 5% | 0% | 16% | 0% | 49% | 0% | 35% | 0% | 0% | 0% | 0% | 0% | 0%
3 | O=C(NCCCN1CCOCC1)c1cccc(Nc2nccc(Nc3ccc(Oc4ccccc4)cc3)n2)c1 [GW663929] | 7% | 0% | 27% | 25% | 0% | 0% | 0% | 32% | 18% | 20% | 0% | 11% | 7% | 10% | 0% | 20% | 0% | 1% | 12% | 19%
4 | Nc1nccc(-c2c(-c3ccc(F)cc3)ncn2C2CCN(CC(F)(F)F)CC2)n1 [SB-236560] | 13% | 38% | 49% | 14% | 0% | 0% | 0% | 0% | 0% | 27% | 14% | 35% | 13% | 35% | 0% | 56% | 0% | 0% | 0% | 3%
5 | O=C(NOCC1CC1)c1ccc(F)c(F)c1Nc1ccc(I)cc1Cl | 0% | 0% | 0% | 0% | 0% | 0% | 0% | 0% | 0% | 6% | 0% | 0% | 0% | 0% | 0% | 0% | 0% | 0% | 0% | 0%
6 | Fc1ccc(-c2nn3c(OCC(F)(F)F)cccc3c2-c2ccncc2)cc1 [GW514784] | 0% | 36% | 34% | 13% | 10% | 0% | 12% | 13% | 6% | 29% | 0% | 0% | 3% | 8% | 0% | 89% | 0% | 2% | 9% | 0%
7 | COc1ccc(Nc2nccc(N3CCC(NC(=O)Nc4cccc(C(C)=O)c4)C3)n2)cc1 (stereo not shown) [GSK1379731] | 0% | 25% | 0% | 4% | 2% | 0% | 0% | 0% | 0% | 0% | 0% | 0% | 1% | 0% | 0% | 2% | 9% | 20% | 0% | 0%
8 | CC(=O)Nc1ccc(COc2ccc(Nc3ccnc4cc(-c5ccccn5)ccc34)cc2)cc1.Cl [GW440148] | 0% | 14% | 7% | 0% | 0% | 0% | 1% | 20% | 7% | 33% | 0% | 6% | 3% | 11% | 0% | 26% | 0% | 0% | 0% | 8%
9 | Cc1nnc(-c2ccc3occ(-c4ccc(C(C)O)cc4)c3c2)o1 (stereo not shown) | 0% | 5% | 0% | 0% | 9% | 25% | 20% | 0% | 9% | 1% | 3% | 0% | 0% | 3% | 19% | 7% | 0% | 0% | 0% | 0%
10 | CCCCCc1nc2c(N)ncnc2n1CCCCC [SKF-97255] | 8% | 90.1% | 59% | 1% | 6% | 0% | 14% | 9% | 8% | 11% | 32% | 0% | 0% | 7% | 20% | 0% | 13% | 0% | 0% | 0%
11 | O=C1Cc2cc(Nc3nc(NCc4cccc(S(=O)(=O)C(F)(F)F)c4)ncc3C(F)(F)F)ccc2N1 | 4% | 6% | 13% | 3% | 11% | 24% | 0% | 0% | 41% | 0% | 37% | 15% | 8% | 0% | 35% | 0% | 0% | 0% | 2% | 33%
12 | Cc1c(Cn2c(C)nn3c(=O)cc(N4CCOC(C)C4)nc23)cccc1C(F)(F)F (stereo not shown) [GSK2344444] | 0% | 0% | 10% | 14% | 21% | 0% | 0% | 0% | 0% | 6% | 10% | 0% | 3% | 0% | 1% | 17% | 9% | 33% | 0% | 0%
13 | Fc1ccc(-c2ncn(CCCN3CCOCC3)c2-c2cccnc2)cc1 [SB-211743] | 9% | 0% | 6% | 27% | 31% | 0% | 0% | 5% | 2% | 9% | 34% | 0% | 0% | 27% | 20% | 0% | 0% | 1% | 0% | 0%
14 | COc1cc2c(cc1OCCN1CCN(C)CC1)ncc1c3ccc(C#N)cc3[nH]c21 | 33% | 98.1% | 99.4% | 0% | 0% | 0% | 0% | 71% | 0% | 26% | 61% | 42% | 33% | 47% | 67% | 44% | 53% | 72% | 43% | 19%
15 | COc1ccc(S(=O)(=O)NC2CCN(c3cc(C)nc(Nc4cccc(C#N)c4)n3)CC2)cc1.O=C(O)C(F)(F)F [GSK1653539] | 0% | 0% | 0% | 16% | 0% | 0% | 2% | 23% | 8% | 0% | 0% | 0% | 1% | 0% | 0% | 21% | 0% | 0% | 0% | 4%
16 | Cc1cccc(Cn2ccn3c(=O)cc(N4CCOCC4)nc23)c1 [GSK2297542] | 1% | 17% | 27% | 30% | 13% | 0% | 16% | 0% | 27% | 25% | 11% | 33% | 19% | 44% | 0% | 42% | 6% | 26% | 1% | 0%
17 | CN1c2ccc(CNc3ccc(F)cc3)cc2-c2c(cnn2C)S1(=O)=O | 4% | 0% | 0% | 4% | 0% | 0% | 0% | 0% | 0% | 14% | 23% | 41% | 3% | 8% | 5% | 0% | 0% | 0% | 100% | 0%
18 | O=C(Nc1cccc(-c2nn3ncccc3c2-c2ccnc(Nc3cccc(C(F)(F)F)c3)n2)c1)c1c(F)cccc1F [GSK299495] | 0% | 12% | 16% | 0% | 2% | 0% | 23% | 5% | 97.4% | 0% | 22% | 0% | 31% | 5% | 0% | 0% | 0% | 11% | 2% | 0%
19 | COC(=O)Nc1nc2cc(Oc3ccc(NC(=O)Nc4cc(F)ccc4F)cc3)ccc2[nH]1.Cl [GW701424] | 0% | 52% | 67% | 0% | 0% | 0% | 24% | 43% | 0% | 0% | 5% | 1% | 8% | 13% | 0% | 18% | 2% | 6% | 0% | 12%
20 | O=C1NC(=O)C(N2CCc3ccccc32)=C1c1cccc(Cl)c1 [SB-408010] | 9% | 0% | 0% | 0% | 4% | 0% | 9% | 0% | 0% | 11% | 0% | 0% | 10% | 21% | 35% | 11% | 0% | 5% | 0% | 0%
